From PubChem BioAssay (Tox21)
Records with an inconclusive call do not appear. The source made the active and inactive calls. Unless noted, calls follow the shape of the dose curve; as a rule, active = well fitted curve in the direction sought with a large enough effect in the repeat runs; inconclusive = weak or mixed curves; inactive = no such curve, though single readings can be large; an effect the other way counts as inactive or inconclusive.

Assays:
[1] = qHTS assay for small molecule agonists of the p53 signaling pathway (AID 651631; calls by dose curve; also: nearly all actives have a fitted effect of over 15% in size)
In short: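 Read-out is beta-lactamase FRET fluorescence measured 2 h after substrate addition at room temperature, in HCT-116 cells with a p53 response element-driven reporter exposed to compounds for 16 h at 37 °C.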

[2] = qHTS assay for small molecules that induce genotoxicity in human embryonic kidney cells expressing luciferase-tagged ATAD5 (AID 651632); also: nearly all actives have a fitted effect of over 15% in size
In short: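 Test compounds were delivered by pin tool onto HEK293T reporter cells (2,000/well) expressing ATAD5 fused to luciferase. After 16 hr at 37C, 5% CO2, Amplite was added for 30 min at room temperature and luminescence was measured.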

[3] = qHTS assay for small molecule agonists of the p53 signaling pathway - cell viability (AID 651633; calls by dose curve;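 also: p53RE-bla HCT reporter cells with a stable beta-lactamase p53 reporter; series mostly up to about 83 µM; nearly all actives have a fitted effect of over 30% in size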)
In short: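 p53RE-bla cells were treated with compound for 16 hours at 37 C. Cytotoxicity was then measured as CellTiter-Glo luminescence after 30 min at room temperature.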

[4] = qHTS assay for small molecules that induce genotoxicity in human embryonic kidney cells expressing luciferase-tagged ATAD5 - cell viability (AID 651634; calls by dose curve; also: nearly all actives have a fitted effect of over 25% in size)
In short: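 Quantitative high-throughput format. HEK293T cells expressing ATAD5 fused to luciferase were plated at 2,000 cells/well and treated 15.5 hr with compound versus DMSO. Viability was determined by fluorescent live-cell protease substrate, 30 min at 37C.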

[5] = qHTS assay for small molecule disruptors of the mitochondrial membrane potential - cell viability (AID 720634; calls by dose curve; also: nearly all actives have a fitted effect of over 20% in size; also: potency is read from the fitted curve at half-maximal effect)
In short: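 Same-well counter-screen: following the MMP dye addition, CellTiter-Glo was added to 1 hr compound-treated HepG2 cells and luminescence read after 30 min at room temperature.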

[6] = qHTS assay to test for compound auto fluorescence at 590 nm (red) in HepG2 cells (AID 720674)
In short: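 Seeding: 2,000 HepG2 cells/well, MEM/10% FBS, overnight 37 C. Dosing: compound vs DMSO. Incubation: 1 hr, 37 C, 5% CO2. Read: fluorescence 540 ex/590 em, Rose Bengal sodium as red reference.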

[7] = qHTS assay to test for compound auto fluorescence at 535 nm (green) in HepG2 cells (AID 720675)
[8] = qHTS assay to test for compound auto fluorescence at 460 nm (blue) in HEK293 cells (AID 720678)
In short: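 HEK293, 2,000 cells/well, 10% dialyzed FBS; attach 4-5 hr 37C; pin compound or DMSO; o/n 37C/5% CO2; fluorescence 405/460 nm; triamterene-equivalent units.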

[9] = qHTS assay to test for compound auto fluorescence at 590 nm (red) in HEK293 cells (AID 720679)
In short: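 Intensity at 540nm excitation and 590nm emission is reported as Rose Bengal sodium-equivalent autofluorescence. Measurements followed overnight exposure (37C, 5% CO2) of HEK293 cells, 2,000 per well, to 23 nL compound.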

[10] = qHTS assay to test for compound auto fluorescence at 535 nm (green) in HEK293 cells (AID 720680)
[11] = qHTS assay to test for compound auto fluorescence at 460 nm (blue) in HEK293 cell free culture (AID 720681)
In short: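 Compounds were added to cell-free DMEM with 10% FBS and fluorescence read directly. The blue channel used 405 nm excitation and 460 nm emission, with triamterene as the reference fluorophore.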

[12] = qHTS assay to test for compound auto fluorescence at 535 nm (green) in HEK293 cell free culture (AID 720682)
In short: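 Fluorescein serves as the green reference fluorophore; each compound's intrinsic emission at 535 nm (excitation 485 nm) is reported as an equivalent amount of that dye, measured in serum-containing DMEM without cells.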

[13] = qHTS assay to test for compound auto fluorescence at 590 nm (red) in HEK293 cell free culture (AID 720683)
In short: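 Cell-free wells of DMEM with 10% FBS received compound, and intrinsic fluorescence was read at excitation/emission 540/590 nm. Values expressed as equivalence to Rose Bengal sodium.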

[14] = qHTS assay to test for compound auto fluorescence at 590 nm (red) in HepG2 cell free culture (AID 720684)
In short: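 Rose Bengal sodium served as the reference for red signal. Test compounds were dispensed into serum-containing MEM (10% FBS) without cells, and plates were read at 540/590 nm.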

[15] = qHTS assay to test for compound auto fluorescence at 460 nm (blue) in HepG2 cell free culture (AID 720685)
In short: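 Cell-free plates of MEM plus 10% FBS received 23 nL compound or DMSO vehicle; blue-channel (405/460 nm) intensity scored against triamterene as reference fluorophore.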

[16] = qHTS assay to test for compound auto fluorescence at 535 nm (green) in HepG2 cell free culture (AID 720686)
[17] = qHTS assay to test for compound auto fluorescence at 460 nm (blue) in HepG2 cells (AID 720687)
In short: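 HepG2 cells in MEM with 10% FBS, attached overnight at 37 C, were exposed to compound or DMSO for 1 hr at 37 C, 5% CO2. Blue fluorescence was read at 405/460 nm, with triamterene as reference fluorophore.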

[18] = target: Glucocorticoid receptor (Homo sapiens) (UniProt P04150); experiment: qHTS assay to identify small molecule agonists of the glucocorticoid receptor (GR) signaling pathway (AID 720691; active = well fitted activation curve with a large enough effect in the signal ratio in the repeat runs, not every such curve was filed as active; the % refers to the signal ratio)
In short: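 A HeLa cervical cancer line expressing GR and a glucocorticoid response element-driven beta-lactamase gene is treated with compounds for 18 h; LiveBLAzer B/G FRET substrate is then applied and fluorescence read.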

[19] = target: Glucocorticoid receptor (Homo sapiens) (UniProt P04150); experiment: qHTS assay to identify small molecule antagonists of the glucocorticoid receptor (GR) signaling pathway (AID 720692; active = well fitted inhibition curve with a large enough effect in the signal ratio in the repeat runs, not every such curve was filed as active; the % refers to the signal ratio)
In short: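 GRE-bla HeLa line, dex-stimulated (5 nM final). Compound exposure 18 h, 37 C. Beta-lactamase FRET read after 2 h RT substrate.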
% is scaled to controls: 0 for no effect and ±100 for the full control effect.

Chain of Glucocorticoid receptor (Homo sapiens) (P04150 whole entry, looked up): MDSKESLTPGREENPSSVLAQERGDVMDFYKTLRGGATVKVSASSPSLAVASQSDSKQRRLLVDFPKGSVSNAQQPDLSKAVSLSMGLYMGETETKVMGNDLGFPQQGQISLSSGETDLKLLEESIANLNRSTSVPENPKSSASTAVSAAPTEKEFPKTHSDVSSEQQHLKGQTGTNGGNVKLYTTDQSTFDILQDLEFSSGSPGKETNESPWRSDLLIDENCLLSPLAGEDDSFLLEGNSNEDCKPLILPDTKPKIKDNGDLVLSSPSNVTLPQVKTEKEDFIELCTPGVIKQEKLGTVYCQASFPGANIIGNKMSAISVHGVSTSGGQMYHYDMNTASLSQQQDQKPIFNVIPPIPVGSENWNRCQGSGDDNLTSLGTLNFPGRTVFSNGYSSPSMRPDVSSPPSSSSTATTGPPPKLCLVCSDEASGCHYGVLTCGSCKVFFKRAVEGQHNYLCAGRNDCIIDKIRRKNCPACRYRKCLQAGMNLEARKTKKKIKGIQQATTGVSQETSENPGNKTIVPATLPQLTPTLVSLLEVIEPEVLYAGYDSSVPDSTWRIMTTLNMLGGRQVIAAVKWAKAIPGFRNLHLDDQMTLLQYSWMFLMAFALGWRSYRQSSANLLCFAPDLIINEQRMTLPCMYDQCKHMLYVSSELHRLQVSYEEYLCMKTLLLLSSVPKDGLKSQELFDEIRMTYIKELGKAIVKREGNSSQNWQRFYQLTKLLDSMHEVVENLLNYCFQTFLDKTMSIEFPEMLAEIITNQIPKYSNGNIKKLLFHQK

COC(=O)[C@H]1[C@H]2C[C@@H]3c4[nH]c5cc(OC)ccc5c4CCN3C[C@H]2C[C@@H](OC(=O)COc2ccc(OC)cc2)[C@@H]1OC
inactive: Potency [1] | Potency [2] | Potency [3] | Potency [4] | Potency [5] | outcome [6] | outcome [7] | Potency [8] | outcome [9] | outcome [10] | Potency [11] | outcome [12] | outcome [13] | outcome [14] | Potency [15] | outcome [16] | Potency [17] | Potency [18]

NC(=O)Nc1nc2ccccc2[nH]1
inactive: Potency [1] | Potency [2] | Potency [3] | Potency [4] | Potency [5] | outcome [6] | outcome [7] | Potency [8] | outcome [9] | outcome [10] | Potency [11] | outcome [12] | outcome [14] | Potency [15] | outcome [16] | Potency [17]

NS(=O)(=O)c1cc2c(cc1Cl)NC(CSCc1ccccc1)=NS2(=O)=O
inactive: Potency [1] | Potency [2] | Potency [3] | Potency [4] | Potency [5] | fluorescence, relative to Rose Bengal [6] -0.338% [at 18.6 µM] | fluorescence, % of fluorescein control [7] 0.0219% [at 18.6 µM] | fluorescence, % of triamterene [8] -0.0281% [at 18.6 µM] | fluorescence, % of fluorescent control [9] -0.0194% [at 18.6 µM] | fluorescence, % of fluorescein [10] -0.0376% [at 18.6 µM] | fluorescence, % of fluorescent control [11] -0.0458% [at 18.6 µM] | activity change [12] -0.222% [at 18.6 µM] | fluorescence, % of fluorescent control [13] 0.107% [at 18.6 µM] | fluorescence, % of Rose Bengal [14] 0.12% [at 18.6 µM] | fluorescence, % of fluorescent control [15] -0.0404% [at 18.6 µM] | fluorescence, % of fluorescein control [16] -0.0451% [at 18.6 µM] | fluorescence, % of fluorescent control [17] 0.19% [at 18.6 µM] | Potency [18] | Potency [19]

CCCC(C)CO (stereo unspecified)
inactive: Potency [1] | Potency [2] | Potency [3] | Potency [4] | Potency [5] | outcome [6] | outcome [7] | Potency [8] | outcome [9] | outcome [10] | Potency [11] | outcome [12] | outcome [13] | outcome [14] | Potency [15] | outcome [16] | Potency [17] | Potency [18] | Potency [19]

CCCCNc1ccccc1
inactive: Potency [1] | Potency [2] | Potency [3] | Potency [4] | Potency [5] | outcome [6] | outcome [7] | Potency [8] | outcome [9] | outcome [10] | Potency [11] | outcome [12] | outcome [14] | Potency [15] | outcome [16] | Potency [17] | Potency [18] | Potency [19]

O=C(O)CCNC(=O)c1ccc(N=Nc2ccc(O)c(C(=O)O)c2)cc1
inactive: Potency [1] | Potency [2] | Potency [3] | Potency [4] | Potency [5] | outcome [6] | outcome [7] | Potency [8] | outcome [9] | outcome [10] | Potency [11] | outcome [12] | outcome [13] | outcome [14] | Potency [15] | outcome [16] | Potency [17] | Potency [18] | Potency [19]

CC(C)[C@H](N)C(=O)OCCOCn1cnc2c(=O)[nH]c(N)nc21
inactive: Potency [1] | Potency [2] | Potency [3] | Potency [4] | Potency [5] | outcome [6] | outcome [7] | Potency [8] | outcome [9] | outcome [10] | Potency [11] | outcome [12] | outcome [13] | outcome [14] | Potency [15] | outcome [16] | Potency [17] | Potency [18] | Potency [19]

CCC(=O)Nc1cccc(N)c1
inactive: Potency [1] | Potency [2] | Potency [3] | Potency [4] | Potency [5] | outcome [6] | outcome [7] | Potency [8] | outcome [9] | outcome [10] | Potency [11] | outcome [12] | outcome [13] | outcome [14] | Potency [15] | outcome [16] | Potency [17] | Potency [18] | Potency [19]

COC(=O)CCCCCCCCC(=O)OC
inactive: Potency [1] | Potency [2] | Potency [3] | Potency [4] | Potency [5] | outcome [6] | outcome [7] | Potency [8] | outcome [9] | outcome [10] | Potency [11] | outcome [12] | outcome [14] | Potency [15] | outcome [16] | Potency [17]

COC(=O)CCCC(=O)O
inactive: Potency [1] | Potency [2] | Potency [3] | Potency [4] | Potency [5] | outcome [6] | outcome [7] | Potency [8] | outcome [9] | outcome [10] | Potency [11] | outcome [12] | outcome [13] | outcome [14] | Potency [15] | outcome [16] | Potency [17] | Potency [18]

CN(C)CCOC(c1ccc(Cl)cc1)c1ccccn1 (stereo unspecified)
inactive: Potency [1] | Potency [2] | Potency [3] | Potency [4] | outcome [6] | outcome [7] | Potency [8] | outcome [9] | outcome [10] | Potency [11] | outcome [12] | outcome [13] | outcome [14] | Potency [15] | outcome [16] | Potency [17] | Potency [18] | Potency [19]
active: Potency [5] 5.31 µM

CCCCCCC(=O)OCC
inactive: Potency [1] | Potency [2] | Potency [3] | Potency [4] | Potency [5] | outcome [6] | outcome [7] | Potency [8] | outcome [9] | outcome [10] | Potency [11] | outcome [12] | outcome [14] | Potency [15] | outcome [16] | Potency [17]

NS(=O)(=O)c1cc2c(cc1C(F)(F)F)NC(Cc1ccccc1)NS2(=O)=O (stereo unspecified)
inactive: Potency [1] | Potency [2] | Potency [3] | Potency [4] | Potency [5] | fluorescence, relative to Rose Bengal [6] 0.0251% [at 18.6 µM] | fluorescence, % of fluorescein control [7] -0.0381% [at 18.6 µM] | fluorescence, % of triamterene [8] 0.0799% [at 18.6 µM] | fluorescence, % of fluorescent control [9] 0.307% [at 18.6 µM] | fluorescence, % of fluorescein [10] 0.103% [at 18.6 µM] | fluorescence, % of fluorescent control [11] 0.419% [at 18.6 µM] | activity change [12] 0.196% [at 18.6 µM] | fluorescence, % of Rose Bengal [14] -0.15% [at 18.6 µM] | fluorescence, % of fluorescent control [15] -0.0286% [at 18.6 µM] | fluorescence, % of fluorescein control [16] -0.0871% [at 18.6 µM] | fluorescence, % of fluorescent control [17] 0.0124% [at 18.6 µM]

COc1cc(CCC(C)=O)ccc1O
inactive: Potency [1] | Potency [2] | Potency [3] | Potency [4] | Potency [5] | outcome [6] | outcome [7] | Potency [8] | outcome [9] | outcome [10] | Potency [11] | outcome [12] | outcome [13] | outcome [14] | Potency [15] | outcome [16] | Potency [17] | Potency [18] | Potency [19]
